The text below walks through data of PubChem BioAssay (EPA / NIEHS).

SMILES strings stand for the structures. Inconclusive results are not listed. Activity calls are given as the source filed them. Rule for the calls, unless noted: active = hit-call score of the fitted dose curve at least 0.9, where 1 is the maximum; inconclusive = response in the unintended direction; inactive = score below 0.9.

Read-out in assay [1]: ABC Transporter (ABCB11), ABCB11 (gene 8647)
Description: CLD_ABCB11_6hr: CellzDirect (CLD) Gene Expression Assay for ABC Transporter (ABCB11) at 6 hours (AID 2283675).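 Note: hits raise ABCB11 mRNA level so AC50 marks induction.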 In short, it runs like this:
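Read-out was ABCB11 mRNA gain of signal by quantitative nuclease protection assay, relative to 0.2% DMSO vehicle, 6 h post-dose. Cells were primary human hepatocytes from two donors, treated across multiple concentrations; phase-contrast cytotoxicity noted yes/no.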

The nature of assay [2]: CLD_ACTIN_6hr: CellzDirect (CLD) Gene Expression Assay for Baseline Control (Actin) at 6 hours (AID 2283676).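 Note: active means increased actin mRNA relative to DMSO vehicle.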 In short, it runs like this:
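Baseline actin transcript level measured by qNPA (S1 nuclease protection, chemiluminescence) in human hepatocyte cultures 6 h after chemical exposure; 0.2% DMSO vehicle as reference, cytotoxicity noted from morphology.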

Read-out in assay [3]: Cytochrome P450 2B6 (Homo sapiens) (UniProt P20813)
Description: CLD_CYP2B6_6hr: CellzDirect (CLD) Gene Expression Assay for xenobiotic metabolism (CYP2B6) at 6 hours (AID 2283677).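 Note: actives raise CYP2B6 transcript above DMSO baseline so AC50 marks an inducer.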 A digest of the protocol: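 CYP2B6 transcript levels, read by chemiluminescent qNPA, were fitted for increase versus DMSO baseline; cultured human liver hepatocytes from two donor preparations were harvested 6 h after exposure to test chemicals at multiple concentrations.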

Read-out in assay [4]: Cytochrome P450 2C19 (Homo sapiens) (UniProt P33261)
Description: CLD_CYP2C19_6hr: CellzDirect (CLD) Gene Expression Assay for xenobiotic metabolism (CYP2C19) at 6 hours (AID 2283678). A digest of the protocol: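 CYP2C19 transcript induction was quantified by quantitative nuclease protection assay with chemiluminescent read-out, 6 h after dosing. Cells were primary human hepatocytes from two donor preparations, given fresh dosing solutions daily in 0.2% DMSO vehicle. Activity was relative to DMSO.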

A short description of assay [5]: CCTE_Padilla_ZF_144hpf_TERATOSCORE: (Legacy) CCTE's 144 Hour Post-fertilization zebrafish Assay Teratoscore, Padilla Lab (AID 2283679; active = hit-call score of the fitted dose curve at least 0.9, where 1 is the maximum; inactive = score below 0.9;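 for AC50: zebrafish embryos with chorions exposed by immersion from 6-8 hpf to 5 dpf with daily renewal; teratogenicity score from eye scoring of death hatching and malformations at 144 hpf; higher score means more developmental defects relative to DMSO baseline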). A digest of the protocol: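 Larvae scored by eye at 144 hpf for death, hatching and malformations after a day in clean Hanks'. Before that, daily-renewed exposure at 80 uM (0.4% DMSO, 26C) from roughly 6-8 hpf through 5 dpf, 4 embryos per chemical.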

Read-out in assay [6]: Glyceraldehyde-3-phosphate dehydrogenase (Homo sapiens) (UniProt P04406)
Description: CLD_GAPDH_6hr: CellzDirect (CLD) Gene Expression Assay for Baseline Control (Glyceraldehyde 3-phosphate dehydrogenase) at 6 hours (AID 2283681).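 Note: active means increased signal relative to DMSO vehicle.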 A digest of the protocol: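 GAPDH baseline-control readout from qNPA (S1 nuclease digestion, probe hybridization, chemiluminescence) in lysates of cultured human hepatocytes harvested 6 h post-dosing. Chemicals tested at multiple concentrations versus 0.2% DMSO vehicle; microscopy-based cytotoxicity flagged yes/no.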

Read-out in assay [7]: Cytochrome P450 2B6 (Homo sapiens) (UniProt P20813)
Description: CLD_CYP2B6_24hr: CellzDirect (CLD) Gene Expression Assay for xenobiotic metabolism (CYP2B6) at 24 hours (AID 2283686). A digest of the protocol: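 qNPA chemiluminescent measurement of mRNA at 24 hours in human primary hepatocyte cultures from two donor preparations, with daily fresh dosing and 0.2% DMSO vehicle as baseline. Morphology-based cytotoxicity flagged yes/no.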

Read-out in assay [8]: Cytochrome P450 3A4 (Homo sapiens) (UniProt P08684)
Description: CLD_CYP3A4_48hr: CellzDirect (CLD) Gene Expression Assay for xenobiotic metabolism (CYP3A4) at 48 hours (AID 2283698). A digest of the protocol: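 CYP3A4 induction read by qNPA chemiluminescence after 48 h, with fresh dosing solutions on consecutive days, in cultured human hepatocytes (two donors). Vehicle 0.2% DMSO as baseline; microscopy-based cytotoxicity annotated yes/no alongside data.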

Read-out in assay [9]: Cytochrome P450 2B6 (Homo sapiens) (UniProt P20813)
Description: CLD_CYP2B6_48hr: CellzDirect (CLD) Gene Expression Assay for xenobiotic metabolism (CYP2B6) at 48 hours (AID 2283699).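 Note: actives raise transcript level above DMSO so potency reflects induction.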 A digest of the protocol:
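CYP2B6 transcript induction, read by quantitative nuclease protection (S1 digestion, chemiluminescent detection) 48 h after dosing, is fitted upward against 0.2% DMSO. Cultured human liver primary cells, two donor preparations, received fresh chemical daily over multiple concentrations.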

Read-out in assay [10]: xenobiotic metabolism (CYP1A2), CYP1A2 (gene 1544)
Description: CLD_CYP1A2_48hr: CellzDirect (CLD) Gene Expression Assay for xenobiotic metabolism (CYP1A2) at 48 hours (AID 2283703). A digest of the protocol:
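Cytotoxicity was flagged yes/no from morphology, while CYP1A2 transcript induction was detected by qNPA chemiluminescence after a 48-hour exposure. Human primary hepatocyte cultures from separate donors received fresh dosing solutions daily over two days, with 0.2% DMSO as vehicle and baseline.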

Read-out in assay [11]: Broad substrate specificity ATP-binding cassette transporter ABCG2 (Homo sapiens) (UniProt Q9UNQ0)
Description: CLD_ABCG2_48hr: CellzDirect (CLD) Gene Expression Assay for ABC Transporter (ABCG2) at 48 hours (AID 2283704).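 For AC50: potency for induction of ABCG2 mRNA above the DMSO baseline.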 In short, it runs like this: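 ABCG2 transcript measured at 48 h by quantitative nuclease protection (chemiluminescent) and fitted for increase relative to 0.2% DMSO. Hepatocyte cultures from separate donors got fresh compound daily over two days; morphology annotated cytotoxicity.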

Read-out in assay [12]: xenobiotic metabolism (CYP1A1), CYP1A1 (gene 1543)
Description: CLD_CYP1A1_48hr: CellzDirect (CLD) Gene Expression Assay for xenobiotic metabolism (CYP1A1) at 48 hours (AID 2283705). A digest of the protocol:
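CYP1A1 transcript measured by quantitative nuclease protection (chemiluminescent) 48 h after two daily treatments of human hepatocyte cultures, versus 0.2% DMSO. Morphology-based cytotoxicity flags accompany data; two donor preparations used.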

Read-out in assay [13]: Glyceraldehyde-3-phosphate dehydrogenase (Homo sapiens) (UniProt P04406)
Description: CLD_GAPDH_48hr: CellzDirect (CLD) Gene Expression Assay for Baseline Control (Glyceraldehyde 3-phosphate dehydrogenase) at 48 hours (AID 2283706).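 Note: active means higher GAPDH mRNA than DMSO vehicle.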 A digest of the protocol: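 GAPDH baseline-control readout: qNPA chemiluminescent mRNA quantitation in human liver primary cells 48 h after daily dosing on two consecutive days, vehicle 0.2% DMSO; gain of signal fitted against DMSO, cytotoxicity flagged by phase-contrast morphology.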

Read-out in assay [14]: ABC Transporter (ABCB11), ABCB11 (gene 8647)
Description: CLD_ABCB11_24hr: CellzDirect (CLD) Gene Expression Assay for ABC Transporter (ABCB11) at 24 hours (AID 2283674; active = hit-call score of the fitted dose curve at least 0.9, where 1 is the maximum; inactive = score below 0.9). A digest of the protocol: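 ABCB11 transcript was quantified by qNPA chemiluminescence in cultured human liver hepatocytes 24 hours after dosing. Fresh dosing solutions were applied on consecutive days, against a 0.2% DMSO vehicle. Cytotoxicity was noted by phase-contrast morphology.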

Read-out in assay [15]: xenobiotic metabolism (CYP1A2), CYP1A2 (gene 1544)
Description: CLD_CYP1A2_24hr: CellzDirect (CLD) Gene Expression Assay for xenobiotic metabolism (CYP1A2) at 24 hours (AID 2283683). In short, it runs like this: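 CYP1A2 mRNA induction measured by quantitative nuclease protection (chemiluminescent) in human primary hepatocytes 24 h after multi-concentration chemical dosing with daily fresh solutions. DMSO (0.2%) baseline; positive-direction fitting; morphology-based cytotoxicity noted.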

Read-out in assay [16]: glucuronosyltransferase (UGT1A1), UGT1A1 (gene 54658)
Description: CLD_UGT1A1_24hr: CellzDirect (CLD) Gene Expression Assay for glucuronosyltransferase (UGT1A1) at 24 hours (AID 2283696). In short, it runs like this:
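UGT1A1 transcript induction was measured by quantitative nuclease protection assay (chemiluminescence) in human hepatocyte cultures 24 h after daily fresh dosing, with 0.2% DMSO as vehicle and baseline.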

Read-out in assay [17]: ABC Transporter (ABCB11), ABCB11 (gene 8647)
Description: CLD_ABCB11_48hr: CellzDirect (CLD) Gene Expression Assay for ABC Transporter (ABCB11) at 48 hours (AID 2283697). In short, it runs like this: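 Induction of ABCB11 mRNA relative to 0.2% DMSO, measured at 48 h by qNPA chemiluminescence. Cultured human hepatocytes (two donors) received fresh dosing solutions at several concentrations on two consecutive days.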

Read-out in assay [18]: organic anion transporter (SLCO1B1), SLCO1B1 (gene 10599)
Description: CLD_SLCO1B1_48hr: CellzDirect (CLD) Gene Expression Assay for organic anion transporter (SLCO1B1) at 48 hours (AID 2283707). A digest of the protocol: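 SLCO1B1 transcript quantified by qNPA with chemiluminescent readout after 48 h of once-daily chemical exposure. Cultured human primary hepatocytes came from two donors, with 0.2% DMSO vehicle; positive-direction fitting against DMSO, cytotoxicity flagged by morphology.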

Chain of Glyceraldehyde-3-phosphate dehydrogenase (Homo sapiens) (P04406 whole entry, looked up): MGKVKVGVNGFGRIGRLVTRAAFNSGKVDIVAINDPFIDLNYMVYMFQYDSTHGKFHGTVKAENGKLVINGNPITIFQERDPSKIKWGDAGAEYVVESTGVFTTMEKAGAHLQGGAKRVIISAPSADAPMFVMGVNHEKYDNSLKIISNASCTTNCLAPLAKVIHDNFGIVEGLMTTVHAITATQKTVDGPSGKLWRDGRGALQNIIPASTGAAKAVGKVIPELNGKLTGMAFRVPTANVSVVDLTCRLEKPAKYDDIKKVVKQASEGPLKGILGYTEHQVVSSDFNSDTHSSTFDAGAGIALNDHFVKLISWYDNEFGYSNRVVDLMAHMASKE
Chain of Broad substrate specificity ATP-binding cassette transporter ABCG2 (Homo sapiens) (Q9UNQ0 whole entry, looked up): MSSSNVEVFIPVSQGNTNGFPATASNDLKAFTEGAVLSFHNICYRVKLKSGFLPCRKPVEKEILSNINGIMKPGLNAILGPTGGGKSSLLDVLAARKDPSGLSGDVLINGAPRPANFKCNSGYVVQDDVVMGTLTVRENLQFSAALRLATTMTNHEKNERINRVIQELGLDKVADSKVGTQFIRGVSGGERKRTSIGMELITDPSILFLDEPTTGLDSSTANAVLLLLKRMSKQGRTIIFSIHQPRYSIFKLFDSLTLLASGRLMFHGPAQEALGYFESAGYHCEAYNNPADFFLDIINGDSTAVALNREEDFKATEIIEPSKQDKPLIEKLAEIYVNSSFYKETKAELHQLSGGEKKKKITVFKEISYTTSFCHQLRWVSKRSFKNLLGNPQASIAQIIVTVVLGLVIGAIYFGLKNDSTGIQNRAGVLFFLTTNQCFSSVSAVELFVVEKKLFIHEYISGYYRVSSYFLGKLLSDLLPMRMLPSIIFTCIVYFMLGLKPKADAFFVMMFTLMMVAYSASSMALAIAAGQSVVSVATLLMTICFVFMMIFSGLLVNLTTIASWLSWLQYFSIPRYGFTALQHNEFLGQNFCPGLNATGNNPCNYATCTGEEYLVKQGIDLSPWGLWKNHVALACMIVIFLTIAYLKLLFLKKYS
Chain of Cytochrome P450 2C19 (Homo sapiens) (P33261 whole entry, looked up): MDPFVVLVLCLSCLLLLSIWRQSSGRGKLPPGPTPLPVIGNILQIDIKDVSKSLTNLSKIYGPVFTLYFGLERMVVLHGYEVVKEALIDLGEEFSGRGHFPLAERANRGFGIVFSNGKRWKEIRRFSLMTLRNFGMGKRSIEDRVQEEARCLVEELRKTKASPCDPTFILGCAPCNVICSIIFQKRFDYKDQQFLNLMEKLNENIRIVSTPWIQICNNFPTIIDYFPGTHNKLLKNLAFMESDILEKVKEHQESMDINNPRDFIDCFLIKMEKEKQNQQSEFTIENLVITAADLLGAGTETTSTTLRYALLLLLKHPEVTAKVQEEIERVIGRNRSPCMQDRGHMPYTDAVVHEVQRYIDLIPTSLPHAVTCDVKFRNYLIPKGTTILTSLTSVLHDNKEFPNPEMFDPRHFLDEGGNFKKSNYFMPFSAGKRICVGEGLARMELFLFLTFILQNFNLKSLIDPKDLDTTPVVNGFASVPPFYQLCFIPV
Chain of Cytochrome P450 3A4 (Homo sapiens) (P08684 whole entry, looked up): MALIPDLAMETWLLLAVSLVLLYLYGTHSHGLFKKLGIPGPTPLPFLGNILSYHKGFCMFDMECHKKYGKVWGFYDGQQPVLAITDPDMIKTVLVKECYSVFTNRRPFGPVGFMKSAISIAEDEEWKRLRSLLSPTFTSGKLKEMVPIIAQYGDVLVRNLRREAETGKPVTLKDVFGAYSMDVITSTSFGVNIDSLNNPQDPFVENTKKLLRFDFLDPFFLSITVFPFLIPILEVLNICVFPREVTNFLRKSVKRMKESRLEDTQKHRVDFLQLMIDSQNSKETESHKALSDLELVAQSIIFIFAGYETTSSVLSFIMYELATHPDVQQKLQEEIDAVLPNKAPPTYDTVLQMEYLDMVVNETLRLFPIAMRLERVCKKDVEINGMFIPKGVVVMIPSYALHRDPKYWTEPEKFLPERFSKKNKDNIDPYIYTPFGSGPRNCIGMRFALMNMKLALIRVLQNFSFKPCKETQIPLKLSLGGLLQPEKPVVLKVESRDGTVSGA

One may read the AC50 as the concentration at which the activity in the assay is half-maximal. Regarding `CCCN(CCOc1c(Cl)cc(Cl)cc1Cl)C(=O)n1ccnc1`, the molecule was classed as inactive in assay [1], in [2], in [4], in assay [6] and in assay [13]. Moreover, the AC50 in assay [3] is 0.702 µM (active); in assay [5] it was 5.63 µM (active); in assay [7], 1.89 µM (active); in assay [8], 0.432 µM (active); in [9], 0.128 µM (active); in assay [10], 0.178 µM (active). For the same molecule, the AC50 in assay [11] was 35.4 µM (active); in assay [12], 0.458 µM (active).
As to `Cc1cc(C)nc(NC(=O)NS(=O)(=O)c2ccccc2C(=O)OC2COC2)n1`, the call in [14], in assay [2], in [3], in [4], in [5] and in assay [6] was inactive. In addition, the call in [15], in assay [7], in assay [16], in [17], in assay [9] and in assay [10] was inactive. Moreover, the molecule was called inactive in [11] and in assay [13].
Turning to `N#CN`, the outcome in assay [14], in [1], in assay [2], in assay [5], in [6] and in assay [11] was inactive. The call in assay [12] and in [13] was inactive.
For the molecule `[2H]C1([2H])[n+]2ccccc2-c2cccc[n+]2C1([2H])[2H]`, the molecule was called inactive in assay [14], in assay [1], in [2], in assay [4], in assay [5] and in assay [6]. The call in [10], in assay [11] and in [13] was inactive. Besides, in assay [12], the AC50 is 20 µM (active).
In the case of `CCc1ccc(C(=O)NN(C(=O)c2cc(C)cc(C)c2)C(C)(C)C)cc1`, the call in [14], in assay [5], in [17], in assay [12] and in [18] was inactive. Further, the concentration at half-maximal activity (AC50) is 20 µM (active) in [1]; 2.09 µM (active) in assay [3]; 20 µM (active) in [15]; 2.19 µM (active) in [7]; 4.06 µM (active) in assay [16]; 2.15 µM (active) in [8]. Moreover, the AC50 is 2.18 µM (active) in assay [9] and 5.55 µM (active) in [10].
As to `Clc1ccccc1-c1nnc(-c2ccccc2Cl)nn1`, the call in assay [14], in assay [1], in assay [2], in assay [4], in assay [5] and in [6] was inactive. The result in [16], in assay [17] and in assay [11] was inactive. In addition, the AC50 in assay [3] was 0.0004 µM (active); in [15], 4.38 µM (active); in [7], 0.00929 µM (active); in assay [8], 6.89 µM (active); in assay [9] it was 3.08 µM (active); in [10], 20 µM (active). In assay [12], the concentration at half-maximal activity (AC50) was 9.05 µM (active).
On to `COc1nn(CSP(=S)(OC)OC)c(=O)s1`, for which the outcome in assay [14], in [4] and in assay [16] was inactive. For the same molecule, the half-maximal activity concentration (AC50) in [3] is 2.94 µM (active); in assay [5], 18.2 µM (active); in [15], 3.12 µM (active); in [7], 1.97 µM (active); in assay [9] it was 0.655 µM (active); in assay [10], 3.97 µM (active). In addition, the concentration at half-maximal activity (AC50) in assay [12] was 11.2 µM (active).
Consider `C#CCN1C(=O)COc2cc(F)c(N3C(=O)C4=C(CCCC4)C3=O)cc21`, for which the outcome in [14], in assay [2], in assay [4], in assay [16], in assay [10] and in assay [11] was inactive. The outcome in assay [12] was inactive. The AC50 was 0.301 µM (active) in [3]; 4.15 µM (active) in assay [5]; 20 µM (active) in assay [7]; 4.94 µM (active) in assay [8]; 0.652 µM (active) in assay [9].
